KB-3-1 cytotox: kills parental KB-3-1 adenocarcinoma cells; KB-3-1 viability, CellTiter-Glo ATP luminescence, 72 h; Potency, µM (series often up to 46.1 µM), hits mostly cytotoxic; AID 1347075; 1.4% of 400,000 active; also: nearly all actives have a fitted effect of over 60% in size
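Parental KB-3-1 adenocarcinoma cells in phenol-red-free DMEM with 10% FBS were pin-treated with compounds at several concentrations, incubated 72 h at 37 °C, and viability read by CellTiter-Glo luminescence; concentration-effect curves were fitted after normalization.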
DRD3 agonist: agonists of human D3 dopamine receptor | D3R DiscoveRx beta-arrestin cells, luminescence, 90 min | P35462 | max activation, % | 0.58% of 410,000 active; in the data active = max activation above about 30%
Target sequence (P35462 whole entry, looked up): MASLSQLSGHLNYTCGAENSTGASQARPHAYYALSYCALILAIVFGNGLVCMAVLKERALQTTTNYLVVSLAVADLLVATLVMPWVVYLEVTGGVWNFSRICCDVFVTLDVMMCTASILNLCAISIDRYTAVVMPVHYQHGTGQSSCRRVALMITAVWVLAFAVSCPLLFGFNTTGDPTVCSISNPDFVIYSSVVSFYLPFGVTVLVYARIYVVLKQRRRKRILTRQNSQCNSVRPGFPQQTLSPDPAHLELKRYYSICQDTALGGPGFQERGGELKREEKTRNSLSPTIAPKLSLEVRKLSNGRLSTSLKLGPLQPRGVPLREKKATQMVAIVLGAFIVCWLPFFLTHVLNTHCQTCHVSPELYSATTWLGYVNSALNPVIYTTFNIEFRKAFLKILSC
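Agonist mode: compounds and dopamine controls were applied to plated cells for 90 min at 37 degrees C after an overnight attachment at 1500 cells/well. Luminescent read-out followed 30 - 60 minutes at room temperature with DiscoveRx detection reagent.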
SW480 rereplic: induces DNA re-replication in SW480 colon adenocarcinoma cells; SW480 DNA re-replication, Hoechst DNA content imaging, 48 h; Potency, µM (titrated, usually from 46.1 µM), hits mostly activators; 1.8% of 340,000 active; AID 624297; also: nearly all actives have a fitted effect of over 55% in size
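250 cells/well; 23 nL cpd via pin tool; 48 hr, 37 C, 5% CO2; Hoechst 40 min; imager read of total nuclear intensity, ex 405/em 500-530 nm.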
MCF10A rerep: inducers of DNA re-replication in MCF 10A breast cells; MCF 10A DNA re-replication, Hoechst nuclear intensity, 48 h; Potency, µM (top dose mostly 46.1 µM), usual class: activators; 2.9% of 350,000 active; AID 624296; also: nearly all actives have a fitted effect of over 50% in size
D3 antag: D3 dopamine receptor (human) antagonism; D3R cells, DiscoveRx beta-arrestin luminescence, antagonist mode; hits give low values; P35462; 2.5% of 360,000 active; AID 652054; max response, negative = inhibition, %; in the data active = max response below about -50%; inconclusive = no clear call, values can overlap the other calls
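Cells expressing the human receptor were seeded at 1500 cells/well, incubated overnight at 37 degrees C in 5% CO2, then exposed to library compounds with dopamine controls for 90 minutes at 37 degrees C before luminescent detection.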
KB-V1 cytotox: KB-V1 MDR subline cytotoxicity; AID 1347076; KB-V1 MDR cells viability, CellTiter-Glo, 72 h; 3.4% of 400,000 active; Potency, µM (series often up to 46.1 µM), most hits filed as cytotoxic; also: nearly all actives have a fitted effect of over 60% in size
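qHTS viability screen in drug-selected KB-V1 MDR cells: 72 h compound treatment at 37 degrees C, ATP luminescence end point.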
Hits are given with their value; - = inactive; ? = inconclusive; . = no result given; [ ] = remark or other dose. Most compounds without a hit are left out; they make up all but 8.9% or so of the library. Unless noted, calls follow the shape of the dose curve; as a rule, active = well fitted curve in the direction sought with a large enough effect; inconclusive = small, poorly fitted or top-dose-only effect, or another doubt; inactive = no such curve, though single readings can be large; an effect the other way counts as inactive or inconclusive.

SMILES	KB-3-1 cytotox	DRD3 agonist	SW480 rereplic	MCF10A rerep	D3 antag	KB-V1 cytotox
CC1=C(/C=C/C(C)=C/C=C/C(C)=C\C(=O)O)C(C)(C)CCC1	-	-	?	-	-	-
COc1ccccc1OC(C)C(=O)N1CCC(c2nc3ccccc3s2)CC1 (centres undefined)	14.6µM	-	.	.	.	?
CC(=O)Nc1ccc(-c2ccnc3c2CC(C)(C(=O)NCc2ccco2)O3)cc1 (centres undefined)	10µM	-	.	.	-	-
Cc1nc2c(C(=O)N3CCCC3)cnn2c(C)c1Cc1c(F)cccc1Cl	-	-	-	-	-	23µM
COc1ccc(CNC(=O)CCn2c(=O)oc3ccccc32)cc1	-	-	-	-	?	-
CCOC(=O)c1ccc2c(c1)nc(SCC(=O)c1cc3ccccc3o1)n2CC	-	-	-	?	-	18µM
O=C(NC1CCCCC1)c1ccc(COCC(F)(F)F)o1	-	-	-	-	-	-
CCSC1=NC2(CCN(C(=O)NC3CCCCC3)CC2)N=C1c1ccc(OC)cc1	-	-	.	.	.	-
COc1ccc(NS(=O)(=O)c2ccc3c(c2)n(C)c(=O)n3C)cc1	-	-	-	5.8µM	?	-
Nc1c(-c2nc(-c3cccs3)no2)nnn1-c1ccccc1Cl	.	-	.	.	.	.
Cc1cccn2c(=O)c3cc(C(=O)NC4CCCCC4)c(=N)n(Cc4ccccc4)c3nc12	?	-	2.31µM	2.06µM	-	?
N#CC1=C(N)C(C#N)(C#N)C(c2ccc[nH]2)C2CCCC=C12 (centres undefined)	-	-	-	-	-	?
Cc1nn(-c2ccccc2)c2nc(N)c(C#N)c(-c3ccc(F)cc3)c12	-	-	-	16µM	-	-
Cc1ccc(CCNC(=O)c2cc3c(-c4ccccc4F)nn(C)c3s2)cc1	-	-	.	.	.	-
Cc1ccc([N+](=O)[O-])c(OCCN2CCNCC2)c1	-	-	-	-	-62	-
O=C(Cn1c(=O)c2cccn2c2ccccc21)NCc1ccccc1F	-	-	.	.	.	-
Cc1cc(C)nc(SCc2nnc(SCC(=O)Nc3nc(-c4ccccc4)cs3)n2-c2ccccc2)n1	-	-	-	-	-	-
O=C(NC1CCCC1)C(c1ccc(F)cc1)N(Cc1ccc(F)cc1)C(=O)CCl (centres undefined)	?	-	?	-	-	18µM
COc1ccc(NC(=O)C#Cc2ccccc2)cc1	20.6µM	-	?	?	-	-
O=C(O)c1cccc(Nc2nc3ccccc3nc2NS(=O)(=O)c2ccc(F)cc2)c1	-	-	-	-	-	?
N#Cc1ccc(-c2ccco2)nc1SCc1ccccc1	?	-	?	?	-	?
Cc1ccc2c(c1)/C(=N/OS(=O)(=O)c1ccccc1)CCS2	-	-	-	-[0.0737 µM]	-	?
CCn1cc2nc(SCc3cccc(C(F)(F)F)c3)n(Cc3ccc(OC)cc3)c(=O)c2n1	-	-	.	.	.	18µM
CCCNC(=O)C1(C)CCN(CCOc2ccc(Cl)cc2)C1 (centres undefined)	-	-	.	.	-72	-
CCOC(=O)N/N=C/c1ccccc1F	-	-	-	-	-	-
Nc1ccc(O)cc1C(=O)OCC(=O)c1ccc(C2CCCCC2)cc1	-	-	9.2µM	23µM	-	-
CCOC(=O)c1sc2nc(CC(=O)OC)nc(NCCN(CC)CC)c2c1C	-	-	-	-	-	9.2µM
COc1ccccc1CNC(=O)c1cccn1-c1nnc(N2CCCCC2)s1	-	-	.	.	.	-
CCOc1ccc(CCNC(=O)c2cc3c(-c4cccc(OC)c4)nn(C)c3s2)cc1OCC	?	-	.	.	.	23µM
CCOCCc1nnc(NC(=O)CCS(=O)(=O)c2ccccc2)s1	-	-	?	20.6µM	-	-
